An excerpt weighted towards active compounds, which were near 27% of everything screened.
CYP2C19 inhib = inhibitors of human CYP2C19 | 96,000 compounds, 21% hits | AID 778 | CYP2C19 Supersomes, luciferin-H EGE luminescence, 30 min | inhibition, % at 5 µM | P33261;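 active means CYP2C19 inhibition above a set limit at 5 µM in the primary screen, cut at about 50% in these data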;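 further: plate controls were negative control wells for no effect and 2.5 mM tranylcypromine positive control for full effect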
CYP2C9 inh = blocks human cytochrome P450 2C9; inhibition, % at 5 µM; 96,000 compounds, 20% hits; AID 777; P11712; CYP2C9 Supersomes, luciferin-H conversion, luminescence;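 active means blocking of liver enzyme CYP2C9 beyond about 50% at 5 µM, limit read from the data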
Target sequence (P11712 whole entry, looked up): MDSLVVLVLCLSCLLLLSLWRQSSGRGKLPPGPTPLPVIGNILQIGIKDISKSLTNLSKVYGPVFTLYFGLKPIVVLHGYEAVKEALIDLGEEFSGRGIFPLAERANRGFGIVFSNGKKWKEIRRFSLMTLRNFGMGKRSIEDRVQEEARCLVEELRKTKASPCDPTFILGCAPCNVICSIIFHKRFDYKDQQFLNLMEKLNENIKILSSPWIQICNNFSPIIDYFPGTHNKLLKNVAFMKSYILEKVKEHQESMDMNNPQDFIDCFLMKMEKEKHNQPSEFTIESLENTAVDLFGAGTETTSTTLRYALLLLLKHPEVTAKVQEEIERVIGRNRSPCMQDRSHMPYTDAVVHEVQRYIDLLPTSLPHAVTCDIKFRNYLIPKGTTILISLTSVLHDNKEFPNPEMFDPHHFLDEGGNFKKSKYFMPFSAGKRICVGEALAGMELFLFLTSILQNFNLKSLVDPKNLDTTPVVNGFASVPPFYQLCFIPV
sEH activator = soluble epoxide hydrolase (human) activation; AID 717; 91,000 compounds, 0.04% hits; activation, % at 2 µM; P34913; purified human sEH enzymatic activity, activator screen; in the data active means activation above about 37%
sEH inhibitor = soluble epoxide hydrolase (human) inhibition; inhibition, % at 2 µM; recombinant human sEH enzymatic activity assay; 91,000 compounds, 0.34% hits; AID 707; P34913; in the data active means inhibition above about 80%
CYP2C9 act = increases human cytochrome P450 2C9 activity. AID 1024. 96,000 compounds, 1.4% hits. recombinant CYP2C9, luciferin-H conversion, luminescence; hits give high values; factor 1 = untreated enzyme, 0 = blocked. activation factor at 5 µM;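 active means activation factor of 2 or more for CYP2C9 at a 5 µM dose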;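 further: 0 = sulfaphenazole-blocked wells and 1 = vehicle-only wells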
CYP2C19 act = activators of human cytochrome P450 2C19; P33261; recombinant CYP2C19, luciferin-H EGE luminescence; hits give high values; 0 = fully inhibited enzyme, 1 = untreated enzyme; activation factor at 5 µM; 96,000 tested, under 10 active; AID 1025;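 active means activation factor of at least 2 at 5 µM in the primary screen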;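 further: 0 = wells with 2.5 mM tranylcypromine and 1 = vehicle-only wells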
Active calls of the source: *; / = no result shown.

SMILES	CYP2C19 inhib	CYP2C9 inh	sEH activator	sEH inhibitor	CYP2C9 act	CYP2C19 act
Cc1ccc2oc(=O)c3cnn(CC(=O)N4CCc5ccccc5C4)c3c2c1	-9.0	24.0	3.7	0.6	0.8	1.1
O=C(Nc1c(F)cc(F)cc1Br)c1cc(-c2ccco2)on1	-16.2	-97.0	14.7	-14.7	2*	1.2
O=C(NCc1cccs1)c1csc2ccccc12	85.4*	-31.1	-8.8	7.5	1.3	0.1
Cc1ccc(N2CCN(C(=O)CCc3nc4ccccc4[nH]3)CC2)c(C)c1	84.0*	72.0*	-6.3	4.8	0.3	0.2
COc1cc(-c2nc3cnccn3c2Nc2ccccc2)ccc1O	41.6	51.2*	5.3	-3.6	0.5	0.6
COc1ccc(-c2ccc(-c3noc(C(C)C)n3)c(OC)n2)cc1	66.2*	72.5*	18.8	-20.8	0.3	0.3
Cn1c(Cn2c(C(F)(F)F)nc3ccccc32)nc2ccccc21	26.8	4.3	1.4	-2.8	1	0.7
c1cc2c(cc1C1CCCN1)OCCCO2 (stereo not given)	-0.4	-1.9	6.7	-6.4	1	1
O=C1c2cccc3c(N4CCCCC4)ccc(c23)C(=O)N1CCO	27.2	43.2	0.1	2.2	0.6	0.7
C1CCC(C23CC4CC(CC(C4)C2)C3)NC1 (stereo not given)	/	/	-6.1	6.1	/	/
N#Cc1c(NC(=O)CSc2n[nH]c(Cc3ccccc3)n2)oc(-c2ccccc2)c1-c1ccccc1	91.1*	98.9*	5.0	-5.3	0	0.1
Cn1c(NC(=O)c2ccccc2F)cc(=O)n(C)c1=O	-0.6	0.1	4.2	-5.1	1	1
Cc1ccc(Nc2nc(N)nc(CN3CCN(Cc4ccc5c(c4)OCO5)CC3)n2)c(C)c1	51.5*	38.5	8.9	-7.2	0.6	0.5
O=c1c2cccc3c(N4CCOCC4)ccc(c32)c2nc3ccccc3n12	14.6	18.0	/	/	0.8	0.9
CC(C)Cc1nc(N2CCCCC2)c(C#N)c2c1CCC2	0.1	2.7	4.8	-1.3	1	1
CCCCNC(=O)COC(=O)c1ccc(Cl)c(S(N)(=O)=O)c1	-13.9	-49.3	7.7	-9.0	1.5	1.1
O=C(NCc1ccccc1)c1n[nH]nc1-c1ccccc1O	72.6*	51.6*	/	/	0.5	0.3
CC(C)N(C)C1CCN(C(=O)Nc2ccc(Cl)c(Cl)c2)CC1	-19.3	-17.9	/	/	1.2	1.2
Cc1ccc(-c2nn3nnnc3c3ccccc23)cc1	11.6	-2.0	/	/	1	0.9
O=C(/C=C/c1ccccc1)NCCSCc1ccccc1Cl	34.7	57.4*	-28.4	30.4	0.4	0.7
COc1cc(CNCc2cccs2)ccc1OCC(N)=O	2.0	13.5	3.8	-6.7	0.9	1
COc1ccc(-c2nc3ccccc3[nH]2)cc1	64.6*	35.1	-2.8	-0.8	0.6	0.4
Cc1ccc(C(c2nnnn2Cc2cccs2)N2CCN(Cc3ccc4c(c3)OCO4)CC2)cc1 (stereo not given)	61.5*	39.8	/	/	0.6	0.4
O=C(Cn1c(-c2cscn2)nc2ccccc21)Nc1ccccc1F	45.3	11.1	-0.8	-0.4	0.9	0.5
CCOC(=O)C1CCN(S(=O)(=O)c2ccc(OCC)cc2)CC1	94.3*	-10.6	-10.3	10.3	1.1	0.1
SMILES	CYP2C19 inhib	CYP2C9 inh	sEH activator	sEH inhibitor	CYP2C9 act	CYP2C19 act
CCOC(=O)CNc1nc(-c2ccncc2)nc2ccccc12	48.4	57.9*	11.3	-8.0	0.4	0.5
CCC(C)[C@H](N)c1nnc(SCC(=O)Nc2cccc(Cl)c2)o1 (stereo not given in full)	97.1*	50.5*	0.3	0.7	0.5	0
Cc1ccc(C(=O)N2CCN(Cc3ccc4c(c3)OCO4)CC2)o1	49.5	41.8	1.5	-1.6	0.6	0.5
COc1ccc(CN2CCN(S(=O)(=O)c3ccccc3)CC2)cc1Br	98.6*	96.4*	0.8	0.0	0	0
CCOC(=O)c1cccc2c1-c1ccccc1/C2=N/O	41.8	66.5*	-8.6	8.5	0.3	0.6
CCC1(COC(NC(=O)c2cccnc2)(C(F)(F)F)C(F)(F)F)COC1	10.4	10.0	-3.9	3.1	0.9	0.9
Cc1c(N=C/C=C2/N(C)c3ccccc3C2(C)C)c(=O)n(-c2ccccc2)n1C	/	/	-0.5	3.6	/	/
O=C(c1ccc(S(=O)(=O)N2CCCC2)cc1)N1CCN(Cc2ccc3c(c2)OCO3)CC1	46.6	63.4*	7.5	-8.2	0.4	0.5
CCOc1ccccc1N(CC(=O)Nc1cc(OC)ccc1OC)S(C)(=O)=O	96.4*	84.4*	4.7	-3.9	0.2	0
O=S(=O)(c1ccccc1)c1cnn(-c2ccccc2)c1-c1ccc(Cl)cc1	55.4*	23.3	0.3	2.4	0.8	0.4
Cc1ccc(S(=O)(=O)Cn2nnnc2CN(Cc2ccco2)CC2CCCO2)cc1 (stereo not given)	84.4*	91.2*	-1.2	3.7	0.1	0.2
O=C(CN1CCN(c2ccccc2)CC1)Nc1cccc(C(F)(F)F)c1	26.6	28.8	-13.1	11.4	0.7	0.7
Cc1ccccc1NC1=C(Cl)C(=O)OC1NC(=O)c1ccccc1 (stereo not given)	60.7*	72.3*	2.0	-2.9	0.3	0.4
O=C(NC(=S)Nc1ccc(N2CCOCC2)c(Cl)c1)C(c1ccccc1)c1ccccc1	10.2	76.1*	4.0	-3.1	0.2	0.9
Cc1[nH]c2ccccc2c1C(=O)CN1CCN(C/C=C/c2ccccc2)CC1	5.9	-6.2	-5.1	6.0	1.1	0.9
COc1ccc(-c2cc(O)cc(O)c2)cc1	58.8*	59.7*	7.6	-4.2	0.4	0.4
Cc1n[nH]c(C)c1CCCOc1ccccc1	86.9*	60.2*	11.2	-10.9	0.4	0.1
COc1ccc(C2CC(=O)C(C=NCCN3CCN(C(C)=O)CC3)=C(O)C2)cc1OC (stereo not given)	-4.0	-6.5	/	/	1.1	1
CCOC(=O)C(C(=O)NCc1ccc(C)cc1)c1ncc(C(F)(F)F)cc1Cl (stereo not given)	37.0	6.1	12.0	-11.4	0.9	0.6
Cc1nnc(NC(=O)c2oc3c(ccc4ccccc43)c2C)s1	22.4	-1.4	/	/	1	0.8
COc1ccc(-c2noc(Cc3ccc(Cl)cc3)n2)cc1OC	12.9	38.8	0.0	-0.9	0.6	0.9
COc1ccc(Cn2nnnc2C(c2cccs2)N2CCN(c3ccc([N+](=O)[O-])cc3)CC2)cc1 (stereo not given)	62.6*	73.2*	-1.5	5.0	0.3	0.4
CCc1nc(SCC(=O)Nc2cccc(C(F)(F)F)c2)c2c(=O)n(C)c(=O)n(C)c2n1	66.4*	51.6*	5.8	-4.0	0.5	0.3
CCC(Oc1nc2ccccc2nc1-c1ccccc1NC(C)=O)C(=O)c1ccccc1 (stereo not given)	-4.4	53.3*	9.5	-7.3	0.5	1
COc1cc(NC(=O)c2ccc(S(=O)(=O)N(C)C)cc2)cc(OC)c1OC	9.0	12.6	-1.4	1.0	0.9	0.9
CCc1ccc(C(=O)COC(=O)c2ccc(-c3nnc(-c4ccccc4)o3)cc2)cc1	63.9*	-7.6	15.5	-14.6	1.1	0.4
CCCCC(=O)NC1(C(F)(F)F)C(=O)N(CC(C)C)C2=C1C(=O)CC(C)(C)C2 (stereo not given)	8.9	23.8	-5.0	6.7	0.8	0.9
O=c1nc(/C=C/c2cc([N+](=O)[O-])ccc2Cl)cc(C(F)(F)F)[nH]1	-3.4	80.9*	2.1	-5.8	0.2	1
